Assay results reported in PubChem BioAssay (Tox21).
Records with an inconclusive call do not appear. Entries that show only a call come without a potency. Activity calls are given as the source filed them. Calls follow the shape of the dose curve; as a rule, active = well fitted cell-killing curve with a large enough effect in the repeat runs; inconclusive = weak or mixed curves; inactive = flat fitted curve, though single readings scatter.

Experiment: qHTS RealTime-Glo MT Cell Viability Assay in HepG2 cells - 16 hour (AID 1224885); also: nearly all actives have a fitted effect of over 50% in size
Conditions: RealTime-Glo luminescence; series mostly up to 76.8 µM
Excerpt: U.S. Tox21 Program National Center for Advancing Translational Sciences [NCATS] NIH Chemical Genomics Center [NCGC] U.S. Environmental Protection Agency [EPA] National Institutes of Environmental Health Sciences [NIEHS] National Toxicology Program [NTP] U.S. Food and Drug Administration [FDA] Tox21 Assay Overview: Measure of cell viability is critical in the cell-base assay. Analysis of cell viability is necessary for the characterization of cell responses to cytotoxic drugs and environmental stress. A RealTime-Glo MT Cell Viability Assay to monitor cell viability in real time of continues cell culture during 40 hours of compound treatment was used to screen Tox21 10K library compounds in HepG2 cells. The RealTime-Glo MT Cell Viability Assay is a nonlytic, homogeneous, bioluminescent method to measure cell viability in real time using a simple, plate-based method. The assay involves adding NanoLuc luciferase and a cell-permeant prosubstrate to cells in culture. Viable cells reduce the proprietary prosubstrate to generate a substrate for NanoLuc luciferase. This substrate diffuses from cells into the surrounding culture medium, where it is rapidly used by the NanoLuc Enzyme to produce a luminescent signal. The signal correlates with the number of viable cells, making the assay well suited for cytotoxicity studies.
Tox21 Assay Protocol Summary: The mixture of HepG2 cell suspension and reagents were dispensed at 600cells/6 ul/well in 1536-well tissue culture treated black solid bottom plates using a Multidrop dispenser. After the assay plates were incubated at a 37 C/5% CO2 incubator for 5 hours, 23 nL of compounds dissolved in DMSO, positive and negative controls was transferred to the assay plate by a pintool work station. The plates were incubated at 37 C for 40 hours. The luminescence intensity were measured at 0h, 8h, 16h, 24h, 32h and 40h time points using ViewLux plate reader during compound treatment.

SMILES	Potency	activity change, negative = cytotoxic
O=[N+]([O-])c1ccc(F)cc1F	inactive	–
C/C=C(\C)C#N	inactive	–
C=C(C)CS(=O)(=O)O	inactive	–
NS(=O)(=O)c1cc(C(=O)NN2C[C@H]3[C@H]4CCC(C4)[C@H]3C2)ccc1Cl	inactive	–
CC(C)CNCC(C)C	inactive	–
O=C(O)c1ccccc1OP(=O)(O)O	inactive	–
CC(C)(C)NCCNC(C)(C)C	inactive	–
Nc1cc(=O)[nH]c(N)n1	inactive	–
CC(=O)Nc1c(I)cc(I)c(C(=O)O)c1I	inactive	–
O=C(CCCN1CCN(c2ccccn2)CC1)c1ccc(F)cc1	inactive	–
N[C@@H](C(=O)N[C@@H]1C(=O)N2C(C(=O)O)=C(Cl)CS[C@H]12)c1ccccc1	–	1.78% [at 6.97 µM] (inactive)
CCOC(=O)c1c(C)n(C)c2ccc(O)cc12	inactive	–
Cn1c(N)c(N=O)c(=O)n(C)c1=O	inactive	–
CC(=O)OCC(=O)[C@@]1(O)CCC2C3CCC4=CC(=O)CC[C@]4(C)C3[C@@H](O)C[C@@]21C (stereo not given in full)	inactive	–
CC1(C)CO[C@@H](CC(=O)O)CN1	inactive	–
O=c1n(CCO)c(=O)n(CCO)c(=O)n1CCO	inactive	–
c1cnc(N2CCN(Cc3ccc4c(c3)OCO4)CC2)nc1	inactive	–
COc1nc(N)nc2c1ncn2[C@@H]1O[C@H](CO)[C@@H](O)[C@@H]1O	inactive	–
CC(C)(c1ccc(O)cc1)c1ccc(O)cc1	inactive	–
Cn1cc(S(C)=O)c(=O)c2ccc(F)cc21 (stereo not given)	inactive	–

SMILES	Potency	activity change, negative = cytotoxic
N#Cc1ccc(C2CCCc3cncn32)cc1 (stereo not given)	inactive	–
CC(=O)Nc1ccc(S(N)(=O)=O)cc1	inactive	–
CCc1cccc2c(CCO)c[nH]c12	inactive	–
CCCCCCCCCCCCN(CCCCCCCCCCCC)CCCCCCCCCCCC	inactive	–
CCCC(=O)O[C@]1(C(=O)CO)CC[C@H]2[C@@H]3CCC4=CC(=O)CC[C@]4(C)[C@H]3[C@@H](O)C[C@@]21C	inactive	–
O=c1cc(-c2ccccc2)oc2ccccc12	inactive	–
CCOC(=O)C(=O)OCC	inactive	–
CN1CC(=O)NC1=N	inactive	–
NC(=O)Nc1ccccc1	inactive	–
CCN1CCC[C@H]1CNC(=O)c1c(O)c(Cl)cc(Cl)c1OC	inactive	–
COC(=O)CCSCCC(=O)OC	inactive	–
O=C1OC(=O)C2CCCCC12 (stereo not given)	inactive	–
C[C@H]1C[C@@H](O)CC(C)(C)C1	inactive	–
CC1(C)C(O)C(C)(C)C1O (stereo not given)	inactive	–
O=Cc1cccc([N+](=O)[O-])c1	inactive	–
CCCCCOC(=O)CCCCC	inactive	–
O=C(O)COc1nn(Cc2ccccc2)c2ccccc12	inactive	–
CCn1ccnc1CC1COc2ccccc2O1 (stereo not given)	inactive	–
CC(=O)N(CC(O)CO)c1c(I)c(C(=O)NCCO)c(I)c(C(=O)NCC(O)CO)c1I (stereo not given)	inactive	–
c1ccc([C@H]2CN3CCSC3=N2)cc1	inactive	–
